Molecules are shown by their SMILES. About 14,000 (4.5%) of roughly 310,000 compounds showed an effect of 50% or more. The effect is printed as a negative number. This is one part of a sample in which strong results are shown more often than they occur.
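Note: peak tail current of the secondary pulse compared with the same well before compound.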

This experiment deals with human ether-à-go-go-related gene (hERG) potassium channel (human, UniProt Q12809). As to the kind of experiment: primary screen, population patch clamp on CHO cells stably expressing hERG; higher = less effect of the substance.
human ether-à-go-go-related gene (hERG) potassium channel, sequence (Q12809 whole entry, looked up): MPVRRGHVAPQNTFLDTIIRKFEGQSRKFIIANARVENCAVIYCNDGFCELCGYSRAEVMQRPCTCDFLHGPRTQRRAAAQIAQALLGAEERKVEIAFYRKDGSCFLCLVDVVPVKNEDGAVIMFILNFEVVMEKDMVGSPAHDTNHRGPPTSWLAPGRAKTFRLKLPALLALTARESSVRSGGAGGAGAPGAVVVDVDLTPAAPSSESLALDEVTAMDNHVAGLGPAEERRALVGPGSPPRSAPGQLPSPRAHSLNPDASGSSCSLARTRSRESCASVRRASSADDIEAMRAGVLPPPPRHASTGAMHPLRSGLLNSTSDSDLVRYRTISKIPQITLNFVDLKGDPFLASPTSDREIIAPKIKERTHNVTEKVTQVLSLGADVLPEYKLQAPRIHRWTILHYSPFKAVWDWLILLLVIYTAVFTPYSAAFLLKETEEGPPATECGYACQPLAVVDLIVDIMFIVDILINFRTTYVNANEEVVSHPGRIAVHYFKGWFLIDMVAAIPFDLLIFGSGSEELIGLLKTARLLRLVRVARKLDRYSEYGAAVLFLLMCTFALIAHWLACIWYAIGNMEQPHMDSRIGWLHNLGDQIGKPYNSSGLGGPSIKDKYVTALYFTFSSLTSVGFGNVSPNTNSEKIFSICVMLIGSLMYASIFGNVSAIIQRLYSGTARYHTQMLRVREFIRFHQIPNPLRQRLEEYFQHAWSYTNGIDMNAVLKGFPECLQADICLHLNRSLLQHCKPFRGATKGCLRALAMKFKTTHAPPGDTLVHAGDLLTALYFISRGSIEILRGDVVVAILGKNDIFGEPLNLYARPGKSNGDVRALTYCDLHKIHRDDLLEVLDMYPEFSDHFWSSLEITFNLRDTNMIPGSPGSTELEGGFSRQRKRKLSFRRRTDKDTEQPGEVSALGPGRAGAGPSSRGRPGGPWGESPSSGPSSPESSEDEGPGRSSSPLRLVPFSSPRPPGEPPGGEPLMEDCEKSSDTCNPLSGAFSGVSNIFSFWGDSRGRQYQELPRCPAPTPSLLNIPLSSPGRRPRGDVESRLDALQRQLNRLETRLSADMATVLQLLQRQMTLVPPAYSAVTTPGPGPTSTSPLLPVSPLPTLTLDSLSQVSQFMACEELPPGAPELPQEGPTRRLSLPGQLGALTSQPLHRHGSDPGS
`O=C(O)C1CC(=O)N(c2ccc(OCc3ccc(Br)cc3)cc2)C1` (stereo not drawn): the “hERG current change (%, negative = inhibition) at 10uM” value is listed as 6.71%. In the case of `COc1ccc(NC(=O)C(=O)NCCN2CCN(C(=O)c3ccco3)CC2)cc1`, the “hERG current change (%, negative = inhibition) at 10uM” value is recorded as -11.1%. Next, `Cc1ccc([N+](=O)[O-])c(OCCN2CCc3ccccc3C2)c1.O=C(O)C(=O)O`: -23.3%. Next, `O=c1cc(CN2CCN(Cc3ccccc3)CC2)c2ccc(O)cc2o1`: -76.8%. As to `COc1ccc(CCC(=O)NCc2cn3ccsc3n2)cc1`, the “hERG current change (%, negative = inhibition) at 10uM” value is 13%. Next, `Cc1cc(OCc2ccc(C(=O)n3cccn3)o2)ccc1Cl`: -0.553%; `COc1cccc(CC2(CO)CCCN(Cc3sc(N4CCCC4)nc3Cl)C2)c1` (stereo not drawn): -27.2%. Next, `COc1ccc(CN(CC(=O)NCc2ccc3c(c2)OCO3)C(=O)c2csnn2)cc1`: -39.8%; `COc1ccc(Cl)cc1NC(=O)CSc1nnc(COc2ccccc2)n1C`: -57.3%; `COc1cccc(CC(=O)OC(C)C(=O)Nc2ccc(Cl)cn2)c1` (stereo not drawn): -23.9%. Consider `COC(=O)[C@@]1(Cc2ccc(F)cc2)[C@H]2c3cc(C(=O)N(C)C)n(CCSCCO)c3C[C@H]2CN1C(=O)c1ccccc1`, for which the “hERG current change (%, negative = inhibition) at 10uM” value is -34.4%. Next, `CC(=O)N1CCN(c2ccc(NC(=O)c3cccc(Cl)c3Cl)cc2)CC1`: -8.8%; `Cc1ccc(C(C)C)c(OCc2nnc(SCC(=O)Nc3ncc(C)s3)n2C)c1`: -4.11%; `O=C(O)c1cc(N2C(=O)C3CC=CCC3C2=O)ccc1NCc1cccnc1` (stereo not drawn): 15%. On to `COc1ccc(NC(=O)c2cn(-c3ccccc3)nc2SC)cc1`, for which the “hERG current change (%, negative = inhibition) at 10uM” value is -8.55%. Next, `Cc1ccc2c(c1)[C@@H]1CN(C)CC[C@@H]1N2C(=O)Nc1cccc(C(F)(F)F)c1`: -38.5%; `Cc1ccc([N+](=O)[O-])c(OCCN2CCC(Cc3ccccc3)CC2)c1.O=C(O)C(=O)O`: -73%. For the molecule `CCCc1cc(=O)oc2cc(OCC(=O)N3C[C@H]4C[C@@H](C3)c3cccc(=O)n3C4)c(Cl)cc12`, the “hERG current change (%, negative = inhibition) at 10uM” value is listed as -14.7%.

Take `CCOc1ccc(NC(=O)[C@@H]2CCCN2C(=O)c2cccs2)cc1S(=O)(=O)N1CCCCC1`: the “hERG current change (%, negative = inhibition) at 10uM” value is on record as 10.5%. Next, `COc1ccc(NC(=O)CC(c2ccc(F)cc2)c2ccc(OC(C)C)cc2)cc1` (stereo not drawn): 3.91%; `CCc1cc2c(cc3c(=O)n(CC(=O)NCCCN4CCCCCC4)nc(CC)n32)s1`: -72.7%. Next, `COc1cccc(-n2c(C)c3c(OC)cccc(=O)c3c2C)c1`: -11.8%; `CCOC(=O)N1CCC(N2CCCC(C(=O)c3cccc(OC(C)C)c3)C2)CC1` (stereo not drawn): -76.8%. Next, `O=C(c1ccco1)N1CCN(c2ncnc3c2[nH]c2ccc(Cl)cc23)CC1`: -65.2%.

Regarding `O=C(NCCc1ccc(Cl)cc1)c1ccc(CNc2c(N3CCOCC3)c(=O)c2=O)cc1`, the “hERG current change (%, negative = inhibition) at 10uM” value is on record as 25.7%. Turning to `CCOc1ccc(NC(=O)Cn2nnc(C(=O)NCc3ccco3)c2N)cc1`, the “hERG current change (%, negative = inhibition) at 10uM” value stood at 15.1%. Next, `COc1ccc(/C=N/NC(=O)c2cccnc2)cc1O`: 11.1%; `CCc1nc(SCC(=O)O)c2c3c(sc2n1)COC(C)(C)C3`: 23.2%; `Cc1cc2c(c(=O)n1CCN(C)C)C(c1ccncc1)C(C#N)=C(N)O2` (stereo not drawn): 19.6%. Consider `CN1CCN(CC/C=C2/c3ccccc3Sc3ccc(S(=O)(=O)N(C)C)cc32)CC1`, for which the “hERG current change (%, negative = inhibition) at 10uM” value is -64.7%. Next, `Cc1c(C)n(CCc2ccccc2)c2ncnc(NCCCO)c12`: -40.1%; `Cc1ccc(S(=O)(=O)N2CCOCC2)cc1NC(=O)COC(=O)CCn1c(C)csc1=O`: 2.85%; `O=c1cc(-c2ccccc2)[nH]n2cnnc12`: 12.6%. For the molecule `Cn1c2ccccc2c2nnc(N/N=C/c3ccc(O)cc3)nc21`, the “hERG current change (%, negative = inhibition) at 10uM” value is -0.978%. `O=C(CN(C(=O)CCC(=O)Nc1ccccn1)c1ccc(F)cc1)NCc1ccco1`: the “hERG current change (%, negative = inhibition) at 10uM” value is reported as 14.2%. For the molecule `Fc1ccc(-n2cc(CNCCc3ccncc3)c(-c3ccccc3Cl)n2)cc1`, the “hERG current change (%, negative = inhibition) at 10uM” value is -75.2%. `CCc1ccc(C(O)(CNCc2ccccc2)c2ccccc2)cc1` (stereo not drawn): the “hERG current change (%, negative = inhibition) at 10uM” value is recorded as -41.6%. Take `COc1cc(C(C)=O)ccc1OCC(O)CN1CCN(c2c(C)cccc2C)CC1` (stereo not drawn): the “hERG current change (%, negative = inhibition) at 10uM” value is recorded as -60.3%. Next, `Cc1csc(=O)n1CC(=O)OCC(=O)Nc1cc(Cl)ccc1[N+](=O)[O-]`: -17.8%; `O=C(C1CCN(C2CCN(Cc3ccc4c(c3)CCO4)CC2)CC1)N1CCCC1`: -43%; `CC(C)(C)NC(=O)C(c1ccc(O)cc1)N(C(=O)CCC(=O)Nc1nccs1)c1cccc(F)c1` (stereo not drawn): 16.8%. For the molecule `CC(C)(C)OC(=O)NCc1n[nH]c(=S)n1C1CC1`, the “hERG current change (%, negative = inhibition) at 10uM” value is given as 14.5%.

Turning to `O=C(CC1C(=O)NCCN1Cc1ccccc1)NCCN1CCCCC1=O` (stereo not drawn), the “hERG current change (%, negative = inhibition) at 10uM” value is 19.1%. On to `O=C(Nc1ccccc1)N(Cc1ccc(Cl)cc1)CC(O)C(F)(F)F` (stereo not drawn), for which the “hERG current change (%, negative = inhibition) at 10uM” value is 8.33%.

Turning to `Cc1cc(C(=O)NC(C)CCc2ccccc2)ccc1[N+](=O)[O-]` (stereo not drawn), the “hERG current change (%, negative = inhibition) at 10uM” value worked out at -29.5%. Next, `O=C(COc1ccc(Br)cc1)N1CCN(c2ncccn2)CC1`: -83.7%; `COc1ccc(OC)c(S(=O)(=O)N2CCC(C(=O)N3CCCC3)CC2)c1`: 7.71%; `COc1ccc(-c2cnnn2-c2ccc([N+](=O)[O-])cc2)cc1`: -64.6%.

As to `O=C(NCCO)/C(=C/c1ccc2c(c1)OCO2)NC(=O)c1ccc(Br)cc1`, the “hERG current change (%, negative = inhibition) at 10uM” value is on record as -69.5%.

On to `CC#CC[N+](C)(C)CCCCCCCC.[Br-]`, for which the “hERG current change (%, negative = inhibition) at 10uM” value was determined as -40.1%. For `Cl.O.O=c1c2ccccc2nc2n1CC/C2=C/N1CCN(c2cccc(C(F)(F)F)c2)CC1`, the “hERG current change (%, negative = inhibition) at 10uM” value was determined as -28%. Next, `CC1=NN(C(=O)Cc2ccc([N+](=O)[O-])cc2)C(O)(C(F)(F)C(F)(F)F)C1` (stereo not drawn): -12.4%; `CCCC/C(C)=N\NC(=O)CNS(=O)(=O)c1ccc([N+](=O)[O-])cc1`: -2.14%.

In the case of `Cc1ccc2nc3c(cc(C(=O)NCCN4CCOCC4)c(=N)n3CCCN3CCOCC3)c(=O)n2c1`, the “hERG current change (%, negative = inhibition) at 10uM” value turned out to be -7.16%.

For the origin of these results see publication PMC4336329 (PLoS ONE, 2015).
